Data reported in PubChem BioAssay.
The source made the active and inactive calls.

How the values were obtained:
[1] = small molecules captured by biotinylated probe aFSTL3 – biochemical, small-molecule microarray, fluorescence 635/667, stem cell growth factor project, primary screen (AID 1064); conditions: higher = more signal;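 also: measures binding of the biotinylated anti-FSTL3 antibody to printed compounds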
[2] = binders from COS7 lysate, DM2A8 probe, primary screen, torsin A project, cell lysate, small-molecule microarray, fluorescence 635/667 (AID 1065); conditions: higher = more signal, COS7 lysate expressing mutant human TOR1A
[3] = small molecules captured by biotinylated probe aFGF2 – biochemical, small-molecule microarray, fluorescence 635/667, stem cell growth factor project, primary screen (AID 1067); conditions: higher = more signal;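 also: measures binding of biotinylated aFGF2 protein to printed compounds on slides; z-score merges feature fluorescence and signal-to-noise across triplicate slides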
[4] = small molecules captured by biotinylated probe aFGF10 – biochemical, small-molecule microarray, fluorescence 635/667, stem cell growth factor project, primary screen (AID 1071); conditions: higher = more signal;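 also: score merges 667 nm spot intensity and signal to noise from triplicate slides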
[5] = target: Neurogenic locus notch homolog protein 2 (Homo sapiens) (UniProt Q04721); assay: small molecules binding Notch2 protein – biochemical, small-molecule microarray, 635 nm fluorescence, stem cell growth factors, primary screen (AID 1073); conditions: higher = more signal
[6] = target: Pro-neuregulin-1, membrane-bound isoform (Homo sapiens) (UniProt Q02297); assay: small molecules binding neuregulin-1 protein – biochemical, small-molecule microarray, fluorescence 635/667, psychiatric disease protein project, primary screen (AID 1075); conditions: NRG1 binding, 635 nm fluorescence, higher = more signal;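 also: score combines 667 nm spot fluorescence with signal to noise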
[7] = test system: Neuregulin-1 EGF-like domain; assay: small molecules binding NRG1 EGF domain – biochemical, small-molecule microarray, 635 nm fluorescence, primary screen (AID 1081); conditions: higher = more signal;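 also: binding of the protein to compounds printed on small-molecule microarray slides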
[8] = FRG1 expression reporter modulators in myotubes – cell-based, C2C12 myotubes, firefly/Renilla luciferase, luminescence, FRG1 inhibition for FSHD, primary screen (AID 1084); conditions: FRG1 promoter luciferase, higher = more signal, called active from +8 up or from −8 down
[9] = small molecules captured by biotinylated probe aFST – biochemical, small-molecule microarray, fluorescence 635/667, stem cell growth factor project, primary screen (AID 1086); conditions: higher = more signal;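 also: score merges 667 nm fluorescence with signal-to-noise of each printed compound spot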
[10] = binders of probe aHhip on microarray, primary screen, stem cell growth factor project, biochemical, small-molecule microarray, fluorescence 635/667 (AID 1087); conditions: higher = more signal;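 also: score merges spot fluorescence at 667nm with spot signal to noise ratio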

Pro-neuregulin-1, membrane-bound isoform (Homo sapiens), sequence (Q02297 whole entry, looked up, the tested form may be a part, canonical isoform): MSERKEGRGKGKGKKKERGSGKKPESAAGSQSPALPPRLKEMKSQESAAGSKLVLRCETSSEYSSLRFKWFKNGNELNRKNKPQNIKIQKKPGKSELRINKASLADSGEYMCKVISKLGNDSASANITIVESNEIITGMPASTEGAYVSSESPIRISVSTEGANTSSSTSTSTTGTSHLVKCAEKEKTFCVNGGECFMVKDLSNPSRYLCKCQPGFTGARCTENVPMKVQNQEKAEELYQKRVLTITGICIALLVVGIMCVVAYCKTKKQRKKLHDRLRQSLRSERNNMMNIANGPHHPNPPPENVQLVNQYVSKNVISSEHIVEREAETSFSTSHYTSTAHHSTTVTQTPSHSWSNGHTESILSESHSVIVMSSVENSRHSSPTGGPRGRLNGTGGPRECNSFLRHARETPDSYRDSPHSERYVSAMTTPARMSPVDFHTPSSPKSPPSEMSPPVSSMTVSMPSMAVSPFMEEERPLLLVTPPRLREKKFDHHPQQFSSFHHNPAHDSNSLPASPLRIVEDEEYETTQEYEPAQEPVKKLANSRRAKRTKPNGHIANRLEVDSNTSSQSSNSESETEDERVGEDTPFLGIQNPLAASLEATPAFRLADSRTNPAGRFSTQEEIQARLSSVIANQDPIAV
Neurogenic locus notch homolog protein 2 (Homo sapiens), sequence (Q04721 whole entry, looked up, canonical isoform): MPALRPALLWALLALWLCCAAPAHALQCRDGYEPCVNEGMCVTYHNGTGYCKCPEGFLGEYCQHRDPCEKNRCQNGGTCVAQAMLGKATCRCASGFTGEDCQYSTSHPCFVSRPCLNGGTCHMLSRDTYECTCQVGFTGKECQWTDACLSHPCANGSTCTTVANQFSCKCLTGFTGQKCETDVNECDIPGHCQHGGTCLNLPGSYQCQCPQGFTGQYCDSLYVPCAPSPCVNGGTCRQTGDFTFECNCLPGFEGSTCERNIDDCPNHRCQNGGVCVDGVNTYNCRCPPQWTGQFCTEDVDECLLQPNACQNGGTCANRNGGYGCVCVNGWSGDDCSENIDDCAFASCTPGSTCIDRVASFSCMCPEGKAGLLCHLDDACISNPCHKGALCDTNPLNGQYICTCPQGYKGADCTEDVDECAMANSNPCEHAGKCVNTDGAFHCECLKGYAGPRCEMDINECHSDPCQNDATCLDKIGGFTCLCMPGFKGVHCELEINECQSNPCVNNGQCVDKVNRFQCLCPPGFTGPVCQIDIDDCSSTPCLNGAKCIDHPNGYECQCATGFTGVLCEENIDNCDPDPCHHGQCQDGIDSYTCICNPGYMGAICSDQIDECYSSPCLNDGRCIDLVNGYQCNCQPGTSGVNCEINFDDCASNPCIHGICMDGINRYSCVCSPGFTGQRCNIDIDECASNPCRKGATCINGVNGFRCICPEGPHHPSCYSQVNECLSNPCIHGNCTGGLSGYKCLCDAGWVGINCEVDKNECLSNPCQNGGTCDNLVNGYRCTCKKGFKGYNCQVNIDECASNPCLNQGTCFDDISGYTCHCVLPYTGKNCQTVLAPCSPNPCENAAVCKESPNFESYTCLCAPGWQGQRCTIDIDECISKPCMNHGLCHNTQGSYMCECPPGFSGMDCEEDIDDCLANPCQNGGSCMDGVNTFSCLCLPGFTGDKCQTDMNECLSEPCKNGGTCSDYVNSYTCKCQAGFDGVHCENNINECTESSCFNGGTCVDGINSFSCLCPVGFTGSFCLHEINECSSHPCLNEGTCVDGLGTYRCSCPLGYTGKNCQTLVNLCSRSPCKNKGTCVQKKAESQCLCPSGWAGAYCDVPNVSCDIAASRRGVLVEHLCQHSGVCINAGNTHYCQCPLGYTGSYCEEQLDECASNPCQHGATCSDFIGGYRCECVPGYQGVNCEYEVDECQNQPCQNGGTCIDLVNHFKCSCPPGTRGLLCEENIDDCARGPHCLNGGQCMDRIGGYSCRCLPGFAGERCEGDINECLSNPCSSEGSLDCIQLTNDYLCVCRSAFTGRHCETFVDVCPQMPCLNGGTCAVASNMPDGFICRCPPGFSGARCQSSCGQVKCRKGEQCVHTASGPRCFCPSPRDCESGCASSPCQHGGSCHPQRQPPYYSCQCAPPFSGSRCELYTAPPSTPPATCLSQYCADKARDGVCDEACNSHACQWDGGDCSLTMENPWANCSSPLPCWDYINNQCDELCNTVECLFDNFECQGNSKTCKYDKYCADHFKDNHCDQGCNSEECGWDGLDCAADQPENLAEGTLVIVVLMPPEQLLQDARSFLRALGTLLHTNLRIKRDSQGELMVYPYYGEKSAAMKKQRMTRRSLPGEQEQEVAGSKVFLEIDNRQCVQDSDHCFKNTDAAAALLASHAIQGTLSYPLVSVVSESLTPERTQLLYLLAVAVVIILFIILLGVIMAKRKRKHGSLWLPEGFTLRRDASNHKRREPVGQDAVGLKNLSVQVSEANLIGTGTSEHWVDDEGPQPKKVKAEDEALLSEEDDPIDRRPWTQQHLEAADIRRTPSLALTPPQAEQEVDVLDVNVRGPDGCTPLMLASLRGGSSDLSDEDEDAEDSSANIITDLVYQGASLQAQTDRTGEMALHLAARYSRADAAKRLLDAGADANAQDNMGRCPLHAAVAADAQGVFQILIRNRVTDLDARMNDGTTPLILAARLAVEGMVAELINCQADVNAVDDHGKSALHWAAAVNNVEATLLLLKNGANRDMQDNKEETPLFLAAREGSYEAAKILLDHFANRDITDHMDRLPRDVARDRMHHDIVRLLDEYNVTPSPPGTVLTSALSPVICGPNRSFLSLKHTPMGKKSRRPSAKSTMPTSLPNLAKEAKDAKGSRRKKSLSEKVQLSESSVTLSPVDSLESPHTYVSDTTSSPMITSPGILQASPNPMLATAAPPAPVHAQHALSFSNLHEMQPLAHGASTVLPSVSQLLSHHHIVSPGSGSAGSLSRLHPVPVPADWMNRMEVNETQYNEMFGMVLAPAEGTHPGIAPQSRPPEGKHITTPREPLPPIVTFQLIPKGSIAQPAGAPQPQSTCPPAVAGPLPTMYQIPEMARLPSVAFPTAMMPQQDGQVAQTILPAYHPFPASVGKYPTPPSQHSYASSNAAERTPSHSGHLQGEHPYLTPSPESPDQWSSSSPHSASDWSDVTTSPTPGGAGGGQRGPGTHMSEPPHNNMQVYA

SMILES | composite z-score [1] | composite z-score [2] | composite z-score [3] | composite z-score [4] | composite z-score [5] | composite z-score [6] | composite z-score [7] | z-score [8] | composite z-score [9] | composite z-score [10]
NC(=O)N1C(=O)C2C(C1=O)C1C=C(CCCO)C2C(C2CC2)N1Cc1sc2ccccc2c1Cl (stereo not given) | -0.4 | 1.09 | 0.0397 | 1.27 | 0.481 | 1.45 | 1.21 | 0.906 (inactive) | 0.115 | -0.134
COC(=O)[C@@]1(Cc2ccc(OC)cc2)[C@H]2c3cc(C(=O)N4CCCC4)n(Cc4c(CO)[nH]cc(C)c4=O)c3C[C@H]2CN1C(=O)c1ccccc1 | 0.0744 | 0.31 | -0.06 | 0.505 | 1.57 | 1.11 | 0.802 | -1.02 (inactive) | 0.829 | 0.0302
CCCNC(=O)[C@@]1(Sc2ccc(C)cc2)CC(=O)N(Cc2ccccc2Cl)[C@@H]1c1ccc(CO)cc1I | 0.746 | -1.23 | -0.127 | -0.391 | -1.13 | 1.4 | 0.895 | -1.6 (inactive) | 0.0493 | 0.106
CC1CC/C=C\[C@H]2OC34C=CCN(CCN5CCOCC5)C(=O)[C@H]3N(CCCO)C(=O)[C@@H]4C2C(=O)O1 (stereo not given in full) | -0.215 | 0.0721 | -0.183 | -0.0957 | -0.475 | -0.376 | 1.07 | 0.149 (inactive) | -0.354 | -0.0994
C=CCC(OC(C)=O)[C@@H]1[C@@H](N(Cc2cccc3ccccc23)C(=O)c2ccc(-c3ccccc3)cc2)c2cc(OCCCO)ccc2N1C(=O)Cc1ccc2ccccc2c1 (stereo not given in full) | -0.141 | 0.14 | -0.0171 | -0.272 | 0.07 | 0.022 | -0.374 | -0.94 (inactive) | 0.481 | -0.134
C=CCNC(=O)[C@@H]1[C@H]2C(=O)O[C@H](c3ccccc3)[C@H](c3ccccc3)N2[C@H](c2ccc(OCCO)cc2)[C@@]12C(=O)Nc1ccc(C#CC3(O)CCCCCC3)cc12 | 0.0068 | 0.927 | -0.0765 | 0.592 | 1.21 | 1.29 | 1.29 | 0.803 (inactive) | 0.551 | -0.0994
C=C(CCCC)/C(=C/C[C@H](OC(=O)c1ccncc1)c1ccccc1OCCO)c1cc(C(=O)OC)ccc1OC | -0.17 | 0.963 | -0.0591 | 0.845 | 0.101 | -0.217 | 0.787 | 0.908 (inactive) | 0.416 | -0.0237
O=C1C=C(c2ccccc2)C(=O)C2=C1CC([C@H]1Oc3ccccc3S(=O)(=O)N3CCC[C@@H]13)=CC2 | -0.415 | -0.618 | -0.119 | -0.0024 | -0.103 | 0.0032 | -0.702 | -0.7 (inactive) | 1.49 | -0.0296
CC(=O)c1ccc(C(O)C2C=CC3C(=O)N(c4ccccc4)C(=O)C3N2Nc2ccc(C(C)C)cc2)cc1 (stereo not given) | 0.305 | -0.152 | -0.0226 | 0.897 | 1.37 | 1.55 | 1.09 | 0.59 (inactive) | 1.51 | -0.106
COc1ccc([Si](C)(C)[C@H]2[C@H](CC(=O)N3Cc4ccccc4C[C@H]3CO)O[C@@]3(C(=O)N(c4ccccc4)c4ccccc43)[C@@H]2C)cc1 | 0.0545 | 1.37 | 0.0568 | 0.748 | 0.584 | 1.16 | 1.16 | -2.31 (inactive) | 0.381 | 0.21
Cc1ccc(S[C@]2(C(=O)NCC(F)(F)F)CC(=O)N(Cc3ccccc3C(F)(F)F)[C@@H]2c2ccc(CO)cc2)cc1 | 0.953 | -0.0728 | -0.1 | -0.0379 | -1.14 | -0.401 | 0.573 | -1.82 (inactive) | -0.606 | -0.191
CC1CC/C=C\[C@H]2OC34C=CCN(c5ccc(Cl)cc5)C(=O)[C@H]3N(CCCCCCO)C(=O)[C@]4(C)C2C(=O)O1 (stereo not given in full) | -0.147 | -0.965 | -0.176 | -0.219 | -0.705 | 0.639 | 1.52 | 0.975 (inactive) | -0.56 | -0.204
Cc1ccc(N2C(=O)c3ccccc3[C@](C)(C(=O)NCCCN(C)C)[C@@H]2c2ccc(CO)cc2)nc1 | 0.908 | -0.109 | -0.1 | -0.436 | -0.676 | -0.114 | 0.582 | 1.36 (inactive) | 0.423 | -0.236
CC1=C([C@H](O)CCc2ccccc2)[C@H](CO)n2c(=O)n(-c3ccccc3)c(=O)n2C1 | -0.312 | -0.322 | -0.159 | 0.0052 | -0.371 | -0.355 | -0.56 | -0.973 (inactive) | -0.429 | -0.236
C=C(C)[C@@H]1CC=C(C(O)C2C=CC3C(=O)N(C)C(=O)C3N2Nc2ccc([N+](=O)[O-])cc2[N+](=O)[O-])CC1 (stereo not given in full) | 0.661 | 0.294 | -0.144 | 0.431 | 1.68 | 1.74 | 1.36 | 0.404 (inactive) | 1.46 | -0.0003
COCCOC(=O)N1C(=O)[C@@]2(c3cc(C#Cc4ccc(OC)cc4)ccc31)[C@H](c1ccc(OCCO)cc1)N1[C@H](c3ccccc3)[C@H](c3ccccc3)OC(=O)[C@H]1[C@@H]2C(=O)NC[C@H](O)c1ccccc1 | 1.48 | 0.628 | 0.005 | 0.703 | 1.15 | 0.455 | 1.2 | 0.848 (inactive) | 0.919 | 0.28
CC(C)C(O)C1C=CC2C(=O)NC(=O)C2N1Nc1ccccn1 (stereo not given) | 0.359 | -0.103 | -0.0502 | 0.138 | 0.926 | 0.306 | 1.1 | 0.944 (inactive) | 0.547 | 0.151
COCCOC(=O)N1C(=O)[C@@]2(c3cc(C#CCCO)ccc31)[C@H](c1ccc(OCCO)cc1)N1[C@H](c3ccccc3)[C@H](c3ccccc3)OC(=O)[C@H]1[C@@H]2C(=O)N1CCCCCCC1 | 3.17 | 1.15 | 0.487 | 1.08 | 1.37 | 1.65 | 1.16 | 0.278 (inactive) | 2.65 | 3.2
CCOC(=O)C1=CC[C@@H](c2ccc(OC)cc2)N(S(=O)(=O)c2ccc(C)cc2)[C@H]1c1ccc(C)cc1 | -0.208 | -0.236 | -0.062 | 0.584 | 1.52 | 0.46 | 1.05 | 0.0599 (inactive) | 1.11 | -0.0618
COC(=O)C[C@H]1O[C@@]2(C[C@@H]1[Si](C)(C)C)C(=O)N(C)c1ccccc12 | -0.469 | 0.105 | -0.129 | 0.487 | 0.833 | 0.22 | 0.672 | -0.933 (inactive) | 0.607 | -0.0645
COCCOC(=O)N1C(=O)[C@@]2(c3cc(C#CCC(C(=O)OC)C(=O)OC)ccc31)[C@H](C(=O)Nc1nc3ccccc3s1)[C@H]1C(=O)O[C@H](c3ccccc3)[C@H](c3ccccc3)N1[C@@H]2c1ccc(OCCO)cc1 | 0.357 | 0.773 | 0.224 | 0.81 | 1.22 | 0.166 | 1.23 | 4.17 (inactive) | 0.853 | -0.0699
CC(C)NC(=O)[C@@]1(C)c2ccccc2C(=O)N(Cc2ccccc2)[C@H]1c1ccc(CO)cc1 | 0.267 | 0.824 | -0.169 | -0.548 | -1.12 | 1 | 0.814 | -2.47 (inactive) | -0.875 | -0.291
O=C(NCCN1CCOCC1)[C@@H]1c2ccccc2C(=O)N(Cc2ccccc2C(F)(F)F)[C@H]1c1ccc(CO)cc1 | -1.15 | -0.438 | -0.319 | -0.613 | -1.2 | 0.875 | -0.755 | -1.79 (inactive) | 0.48 | -0.504
O=C(NCC(O)CO)C1N=C(c2ccc(OCCCO)cc2)N(c2ccccc2)O1 (stereo not given) | -0.279 | 0.657 | 0.0073 | 0.643 | 0.575 | -0.168 | 0.462 | 3.24 (inactive) | -0.282 | 0.136
COc1ccc([Si](C)(C)[C@H]2[C@H](CCO)O[C@@]3(C(=O)N(Cc4cccc(N5C(=O)c6ccccc6Oc6ccccc65)c4)c4ccccc43)[C@@H]2C)cc1 | 0.115 | -0.672 | -0.0645 | 0.462 | 0.139 | 0.962 | 1.02 | -1.19 (inactive) | -0.278 | -0.132
C=CCN1C(=O)[C@]2(O[C@H](CCn3cc([C@H](O)c4ccccc4)nn3)[C@@H]([Si](C)(C)c3ccc(OC)cc3)[C@@H]2C)c2cc(NC(=O)c3ccc(OC)cc3)ccc21 | -0.255 | 0.39 | -0.112 | 0.141 | 0.603 | 0.0976 | 0.519 | -2.62 (inactive) | 0.0019 | 0.0722
COCCOC(=O)N1C(=O)[C@@]2(c3cc(C#CCCO)ccc31)[C@H](C(N)=O)[C@H]1C(=O)O[C@H](c3ccccc3)[C@H](c3ccccc3)N1[C@@H]2c1ccccc1OCCO | -0.352 | 0.755 | -0.0579 | 0.658 | 1.11 | 1.43 | 1.19 | -0.96 (inactive) | 0.52 | 0.219
C=CCC(OC(C)=O)[C@@H]1[C@@H](N(Cc2ccc(-c3cccc(C(F)(F)F)c3)o2)C(=O)c2ccc(-c3ccccc3)cc2)c2cc(OCCCO)ccc2N1C(=O)c1ccc2ccccc2c1 (stereo not given in full) | -0.071 | -0.651 | -0.105 | -0.117 | 0.311 | -0.0973 | -0.373 | -0.274 (inactive) | 0.543 | -0.0618
COCCCNC(=O)[C@@]1(Sc2ccc(C)cc2)CC(=O)N(Cc2ccccc2C(F)(F)F)[C@@H]1c1ccc(CO)cc1I | 1.21 | -0.204 | -0.132 | -2.12 | -1.8 | 1.17 | -0.823 | -0.903 (inactive) | -0.228 | -0.132
